This passage reports inhibition results from PubChem BioAssay AID435006 (Sanford-Burnham Center for Chemical Genomics, 2010).

Hit rate of the full screen: of about 1,300 compounds, about 1,100 (85%) were called active. No stated cut-off is given here; in the data, active means inhibition above about 48%; inactive means the rest. The set was probably picked from earlier hits. These entries were drawn from the full list.

The assay can be described thus: yeast-expressed human NALP3 blockade – luminescence, single concentration, confirmation (AID 435006). The note with it: yeast expressing human NALP3, luminescence; at 10 µM; active compounds read high.
Take `Cc1cc2ccccn2c1C(C[N+](=O)[O-])c1c(F)cccc1Cl` (stereo unspecified): the inhibition is 72.8% (active).

Consider `C[C@]12CCC3C(CC[C@H]4C[C@@H](O)CC[C@]34C)C1CC[C@@H]2O` (stereo partly specified), for which the inhibition is 57.9% (active).

For the molecule `C[C@]12CCC3C(CC[C@H]4C[C@@H](O)CC[C@]34C)C1C[C@@H](O)[C@H]2O` (stereo partly specified), the inhibition was 53% (active).

In the case of `Cc1ccc(-c2nc3ccccc3c(=O)n2-c2ccc(Br)cn2)cc1`, the inhibition was 73.3% (active).

`O=C1/C(=C\c2ccc3c(c2)OCO3)N2CCC1CC2`: the inhibition was 59.5% (active).

`CCCCCCCCCCCCn1ccc(=N)cc1`: the inhibition is 82.9% (active).

A word on the inhibition: it is how much of the control response was suppressed.
